From PubChem BioAssay AID504375 (National Center for Advancing Translational Sciences (NCATS), 2011) come the findings set out here.

In all, about 1,600 compounds went through this assay and about 25 (2%) were called active. Where a call stands in place of a potency, no number is given. Roughly 7% stayed inconclusive and do not appear here. Calls come from the whole dose curve; as a rule, active = well fitted inhibition curve with a large enough effect; inconclusive = small, poorly fitted or top-dose-only effect, or effect the other way; inactive = no such curve, though single readings can be large or run the other way. This excerpt belongs to a sample that is enriched for actives.
Potency is the fitted concentration of half-maximal effect.

Runt-related transcription factor 1 (Homo sapiens) + Core-binding factor subunit beta (Homo sapiens), sequence (Q01196 whole entry, looked up): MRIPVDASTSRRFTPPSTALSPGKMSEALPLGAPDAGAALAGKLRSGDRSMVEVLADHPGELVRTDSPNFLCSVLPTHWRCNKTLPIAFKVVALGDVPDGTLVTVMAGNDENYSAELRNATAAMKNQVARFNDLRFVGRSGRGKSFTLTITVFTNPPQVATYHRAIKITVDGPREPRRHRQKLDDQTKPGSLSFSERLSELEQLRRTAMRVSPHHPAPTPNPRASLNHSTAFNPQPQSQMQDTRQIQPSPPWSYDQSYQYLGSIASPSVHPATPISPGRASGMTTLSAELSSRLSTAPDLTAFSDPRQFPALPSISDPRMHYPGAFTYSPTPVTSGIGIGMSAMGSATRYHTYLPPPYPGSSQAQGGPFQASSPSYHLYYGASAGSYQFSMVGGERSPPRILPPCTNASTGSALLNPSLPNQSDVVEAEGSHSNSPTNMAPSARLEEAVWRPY
Runt-related transcription factor 1 (Homo sapiens) + Core-binding factor subunit beta (Homo sapiens), sequence (Q13951 whole entry, looked up): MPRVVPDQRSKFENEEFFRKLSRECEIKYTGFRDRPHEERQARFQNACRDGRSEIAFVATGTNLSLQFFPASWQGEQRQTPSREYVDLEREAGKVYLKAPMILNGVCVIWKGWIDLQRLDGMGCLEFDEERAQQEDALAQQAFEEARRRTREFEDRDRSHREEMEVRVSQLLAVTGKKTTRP

The target in this assay is Runt-related transcription factor 1 (Homo sapiens) + Core-binding factor subunit beta (Homo sapiens) (UniProt Q01196+Q13951). As to the kind of experiment: qHTS Assay for Compounds Blocking the Interaction Between CBF-beta and RUNX1 for the Treatment of Acute Myeloid Leukemia: Hit Validation with Orthogonal Assay. To be noted: CBFbeta-RUNX1 binding orthogonal assay, biochemical; series mostly up to 41 µM. The source says:
NIH Chemical Genomics Center [NCGC]
NIH Molecular Libraries Probe Production centers Network [MLPCN]
Assay Submitter (PI): Paul Liu
Core Binding Factor (CBF) abnormalities are associated with 20-25% of all acute myeloid leukemias (AML), of which 5-10% are further sub classified as acute myelomonocytic leukemia with eosinophilia, also known as M4Eo in the FAB classification scheme. This subtype of leukemia is usually associated with chromosome 16 inversion (p13:q22). Chromosome 16 inversion results in formation of the fusion oncogene CBFB-MYH11, which encodes the fusion protein CBF-beta-SMMHC.
It has been hypothesized that the interference of CBF-beta and RUNX1 binding could have therapeutic implications for patients with CBF mediated leukemias. We developed a CBF-beta and RUNX1 binding assay in AlphaScreenTM format and optimized it for high throughput screening to search for inhibitors. The goal of this project is to screen MLPCN's compound collection (MLSMR) for identifying the inhibitors of the interaction between CBF-beta and RUNX1 proteins as research probes. If these probes work well in the animal models, the ultimate goal of this project is to development a new drug treatment for this disease.
This assay can not be used to assess how apparent inhibitors interfere with protein binding, and whether inhibitors specifically bind to either protein. Disruption of this protein-protein interaction, through any mechanism, is the intended target activity.
The present data set was run to confirm the activity of hits from the primary screen using an orthogonal assay technology for measuring protein-protein interaction disruption.
A TR-FRET (time resolved fluorescence resonance energy transfer) assay was performed using the same assay buffer, protein concentrations and incubation times as described previously in the AlphaScreen assay, except that terbium (Tb+) labeled anti-his-antibody and XL665 linked streptavidin were used to capture the binding signal. The Tb+ labeled anti-his-antibody captures His(6)-CBF and XL665 linked streptavidin binds to biotin-RUNX1. The binding of RUNX1 to CBFbrings Tb+ and XL665 to proximity resulting in a TR-FRET signal. Briefly, in a white 384-well plate, 10 µl/well of mixture of biotin-RUNX1 and His(6)-CBFwere incubated with 10 µl/well buffer (positive control) or 10 µl/well compounds (negative control) for 20 min followed by an addition of 10 µl/well of Tb+ labeled anti-his(6)-antibody and XL665 linked streptavidin. After 90 min of incubation in the dark, the assay plate was measured in the Envision plate reader using TR-FRET detection mode. For the 1536-well plate format, 3 µl/well mixture of biotin-RUNX1 and His(6)-CBF (30 nM per protein) was incubated with 23 nl/well compound (dissolved in 100% DMSO) or the equivalent DMSO concentration (positive control) for 30 min followed by the addition of 1 µl/well of 0.44 ng Tb+ labeled anti-his(6)-antibody and 5 nM streptavodin-XL665. After 90 min of incubation, the assay plate was measured in the Envision plate reader.
The TR-FRET assay for detecting interaction between HIV-I Tat and […] was similarly performed with the recombinant full-length HIV-I Tat CLADE B and HIV-I Tat Biotin conjugated proteins supplied by Diatheva (Fano, Italy). Briefly, the His-CBF and Biotin-RUNX1 complex at a working concentration of 83.3 nM per protein were pre-incubated in assay buffer for 10 minutes on ice. Then HIV-I Tat or unlabeled CBF were added to reach final concentrations (Supplementary Figure 4b) and incubated for 5 minutes. Finally anti-His antibody and streptavidin-XL665 at a final concentration of 2.2 ng and 5 nM, respectively, were added to the plate, which was incubated for 1 hr prior to reading on the PerkinElmer Envision plate reader.
Keywords: MLSMR, MLPCN, NIH Roadmap, qHTS, NCGC, Core binding factor, CBF, CBF-beta, Acute myeloid leukemia
For orientation: In qHTS, concentration-response curves come from the screen itself.
As to `O=C(O)CCCCC1SCC2NC(=O)NC21` (stereo not given), the Potency was 20 nM (active).

As to `Cc1onc(-c2c(Cl)cccc2Cl)c1C(=O)Nc1ccc2c(C(F)(F)F)cc(=O)oc2c1`, the Potency result was “inactive”.

For `CN(N=O)c1cc(O)ccc1O`, the Potency entry was “inactive”.

Regarding `O=c1[nH]c(=S)n(-c2ccccc2)c(O)c1C=NCc1ccccn1`, the Potency result is “inactive”.

For `CCC(=Nc1cccc(C(F)(F)F)c1)c1c(O)n(C)c(=O)n(C)c1=O`, the Potency entry is “inactive”.

As to `CC(C)[C@@]1(NC(=O)[C@H]2CC3c4cccc5[nH]cc(c45)C[C@H]3N(C)C2)O[C@@]2(O)C3CCCN3C(=O)[C@@H](Cc3ccccc3)N2C1=O` (stereo not given in full), the Potency entry is “inactive”.

`CCCCc1ccc(C(=O)O)nc1`: the Potency entry is “inactive”.

As for `Cc1cc(OC(=O)N(C)C)nc2c1c(C)nn2C`, the Potency result is “inactive”.

Regarding `NC(Cc1cc(O)c(O)cc1O)C(=O)O` (stereo not given), the Potency was 10000 nM (active).

As for `COC1C(OC(=O)c2ccc(C)[nH]2)C(O)C(Oc2ccc3c(O)c(NC(=O)c4ccc(O)c(CC=C(C)C)c4)c(=O)oc3c2Cl)OC1(C)C` (stereo not given), the Potency entry is “inactive”.

In the case of `Cn1c(O)c(/C=N/N2CCOCC2)c(=O)[nH]c1=S`, the Potency entry is “inactive”.

Regarding `O=C(O)CN1C(=O)CN=C(c2ccccn2)c2cc(Cl)ccc21`, the Potency entry is “inactive”.

`CN(N=O)c1ccc(O)c(O)c1`: the Potency was 2510 nM (active).

Turning to `CC1CN=C(Nc2ccc(F)c(Cl)c2)S1` (stereo not given), the Potency entry was “inactive”.

As for `CCC(=NCc1cccnc1)c1c(O)n(-c2ccccc2C)c(=O)[nH]c1=O`, the Potency entry is “inactive”.
